SMILES strings stand for the structures. Records with an inconclusive call do not appear. A number with no mark means an inactive call. Active and inactive are the calls of the source. The call rests on the fitted dose curve; in most records, active means well fitted inhibition curve with a large enough effect; inconclusive means small, poorly fitted or top-dose-only effect; inactive means flat fitted curve, though single readings scatter.
On the % scale 0 is the no-effect control and ±100 the full control effect; potency means the concentration at half of the fitted maximal effect.

This experiment deals with Voltage-gated inwardly rectifying potassium channel KCNH2 (Homo sapiens) (UniProt Q12809). In words: qHTS Assay for Small Molecule Inhibitors of the Human hERG Channel Activity (AID 588834).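 Further: lower thallium flux fluorescence means stronger hERG block; nearly all actives have a fitted effect of over 50% in size.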 On activity change, negative = inhibition: top concentration of the series differs between compounds. Conditions: U2OS BacMam hERG, FluxOR thallium flux fluorescence; series mostly up to 46.1 µM; activity change, negative = inhibition: at the top concentration. An excerpt: NIH Chemical Genomics Center [NCGC]
Chain of Voltage-gated inwardly rectifying potassium channel KCNH2 (Homo sapiens) (Q12809 whole entry, looked up): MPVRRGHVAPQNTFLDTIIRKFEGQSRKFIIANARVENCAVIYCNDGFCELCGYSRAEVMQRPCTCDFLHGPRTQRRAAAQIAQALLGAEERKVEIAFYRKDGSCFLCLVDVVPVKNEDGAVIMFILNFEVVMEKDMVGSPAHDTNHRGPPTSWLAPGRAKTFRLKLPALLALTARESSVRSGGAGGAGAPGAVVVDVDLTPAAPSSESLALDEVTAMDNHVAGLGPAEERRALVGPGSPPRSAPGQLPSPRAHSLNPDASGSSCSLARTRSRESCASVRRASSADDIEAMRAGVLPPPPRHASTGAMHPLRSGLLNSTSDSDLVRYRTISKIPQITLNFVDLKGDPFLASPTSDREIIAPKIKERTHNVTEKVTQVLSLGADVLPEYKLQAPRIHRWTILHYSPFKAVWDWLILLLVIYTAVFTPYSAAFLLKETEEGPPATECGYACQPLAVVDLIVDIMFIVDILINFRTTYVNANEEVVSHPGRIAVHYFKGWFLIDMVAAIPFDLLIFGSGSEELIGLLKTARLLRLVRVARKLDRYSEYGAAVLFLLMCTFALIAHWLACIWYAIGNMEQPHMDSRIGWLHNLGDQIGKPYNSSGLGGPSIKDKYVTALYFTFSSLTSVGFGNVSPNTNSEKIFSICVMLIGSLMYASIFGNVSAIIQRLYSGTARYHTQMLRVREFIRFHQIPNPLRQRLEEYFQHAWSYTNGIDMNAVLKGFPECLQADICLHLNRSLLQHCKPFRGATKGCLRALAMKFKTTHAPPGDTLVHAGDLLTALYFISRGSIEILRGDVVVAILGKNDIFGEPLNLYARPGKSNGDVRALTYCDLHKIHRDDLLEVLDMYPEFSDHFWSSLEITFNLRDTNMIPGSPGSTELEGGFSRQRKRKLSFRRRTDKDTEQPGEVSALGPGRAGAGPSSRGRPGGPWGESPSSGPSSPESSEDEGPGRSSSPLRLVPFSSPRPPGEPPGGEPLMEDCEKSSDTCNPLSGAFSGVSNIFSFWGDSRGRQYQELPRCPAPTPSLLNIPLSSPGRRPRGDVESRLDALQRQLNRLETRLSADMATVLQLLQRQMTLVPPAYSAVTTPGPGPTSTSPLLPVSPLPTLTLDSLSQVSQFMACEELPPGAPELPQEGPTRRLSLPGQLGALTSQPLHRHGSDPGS
National Institutes of Environmental Health Sciences [NIEHS]
National Toxicology Program [NTP]
We have developed a 1536-well cell-based assay for quantitative high throughput screening (qHTS) to determine in vitro hERG channel blockage as a measure of cardio toxicity with small molecules. This particular assay uses the U2OS cell line which is derived from human osteosarcoma.
NCGC Assay Protocol Summary:
HERG assay (FluxORTM thallium flux assay) was initially developed by Invitrogen/Molecular Probes, and then miniaturized into 1536-well plate in a homogeneous format by NCGC. This assay measures the activity of potassium channel using thallium dye (FluxOR) flux as surrogate measurement for potassium into the cells with a FDSS-7000 kinetic plate reader (Hamamatsu Corp., Hamamatsu City, Japan). The hERG ion channel is transduced into mammalian cells (U2OS) using a baculovirus (Bacmam) construct harboring the hERG K+ ion channel. So far we screened LOPAC1280 library (Sigma), the NTP collection of 1408 compounds, and the NCGC Pharmaceutical Collection (NPC), in which many well defined HERG blockers are present. The rank order potencies of many of these compounds are similar to that of other HERG assays (membrane potential, Rb+ flux, patch clamp, etc). This quick and homogeneous assay is also found to be sensitive, specific, and robust.
Using the FluxORTM thallium flux assay, the activity of potassium channel using thallium dye (FluxOR) flux as surrogate measurement for potassium into the cells was measured in the U2OS cell line transduced with hERG K+ ion channel using a baculovirus (Bacmam) using Opti-MEM medium (Invitrogen) containing 2% fetal calf serum (FCS, HyCone) following loading buffer addition, compound treatment for around 10 minutes and finally adding stimulation buffer. The assay was performed in black clear Kalypsys 1536-well plates. In the screen, Astemizole was used as positive controls. Library compounds were measured for their ability to cause hERG channel blockage in the cell line, as reflected by a decrease in fluorescence intensity, in a concentration-dependent manner. […] AC50 values were determined from concentration-response data modeled with the standard Hill equation.
qHTS protocol for hERG-U2OS cellular assay
[Step] [Parameter] [Value] [Description]
1. Day 1: Replace medium in 70-80% confluent T225 flask with 2.5 mL of hERG-BacMam virus plus 12.5 mL of phosphate buffered saline (PBS) (corresponding roughly to a multiplicity of infection ratio of 100 virus particles/cell)
2. Incubation: 4 hrs @ room Temperature in Dark
3. Reagent; Remove virus; wash once with 25 ml DPBS
4. Reagent; 35 ml culture medium
5. Incubation; 37 °C overnight
6. Day2: Reagent; 3 uL; 2000 U2OS cells/well
7. Time; 4 hr; 37 °C incubation
8. Loading buffer; 1 uL; 0.7X;
9. Incubation: 1hr @ RT in Dark.
12. Time; 10min; 37 °C incubation
13. Read fluorescence Intensity on FDSS for 10 Sec with 1 sec interval
14. Reagent; 1 uL; stimulation buffer
15. Read fluorescence Intensity on FDSS for 2 min with 1 sec interval
16. Detection; Fluorescence Intensity; FDSS
Turning to `NCC1CCC(C(=O)Oc2ccc(CCC(=O)O)cc2)CC1` (stereo not given), the “activity change, negative = inhibition” value was -5.84%.

Consider `C[N+](C)(C)CC[N+]1(C)Cc2c(Cl)c(Cl)c(Cl)c(Cl)c2C1`, for which the “activity change, negative = inhibition” value is 11.5%.

With `O=c1[nH]c(=O)n([C@H]2C[C@H](O)[C@@H](CO)O2)cc1I`, the “activity change, negative = inhibition” value was -1.35% [at 20.6 µM].

`NC(=O)CC[C@@H](N)C(=O)O`: the “activity change, negative = inhibition” value is 2.91%.

Take `CCCC(O)C(CC)CO` (stereo not given): the Potency result is “inactive”.

For the compound `Cc1c(Cn2ccnc2)c2ccccc2n1CCC(=O)O`, the “activity change, negative = inhibition” value was 6.6%.

For `Cc1c(I)c(=O)n(-c2ccccc2)n1C`, the “activity change, negative = inhibition” value is -3.14%.

`OCC(O)CS` (stereo not given): the “activity change, negative = inhibition” value was 6.33%.

`Cc1cc(-n2nc3ccc(Cl)cc3n2)c(O)c(C(C)(C)C)c1`: the “activity change, negative = inhibition” value is 6.01%.

Consider `CCN(CC)CCOC(=O)C(c1ccccc1)c1ccccc1`, for which the Potency was 2 µM (active).

Take `FC(F)(F)C(Cl)Br` (stereo not given): the Potency entry was “inactive”.

`C/C(=C(\CCO)SS/C(CCO)=C(\C)N(C=O)Cc1cnc(C)nc1N)N(C=O)Cc1cnc(C)nc1N`: the “activity change, negative = inhibition” value was 5.69%.

On to `CC(=O)Nc1cccc(O)c1`, for which the Potency result is “inactive”.

As for `NS(=O)(=O)c1ccc(C(=O)O)cc1`, the “activity change, negative = inhibition” value was 1.99%.

As to `Cc1c(N(C)C)c(=O)n(-c2ccccc2)n1C`, the Potency result is “inactive”.

For the compound `Cc1c(NC(C)C)c(=O)n(-c2ccccc2)n1C`, the “activity change, negative = inhibition” value was 12.8%.

Take `CCCCCCCC(=O)OCC(COC(=O)CCCCCCC)OC(=O)CCCCCCC`: the Potency result was “inactive”.

For `CC(=O)NCc1c(I)c(NC(C)=O)c(I)c(C(=O)O)c1I`, the “activity change, negative = inhibition” value was 6.93%.

Consider `CCCCCCCCCCCCCCCCC(C(=O)O)C(O)(CC(=O)O)C(=O)O` (stereo not given), for which the “activity change, negative = inhibition” value is -2.47%.

In the case of `O=C(O)CCC(=O)O`, the “activity change, negative = inhibition” value was -1.49%.

For the compound `CNc1c2c(nn1C)CCCC2`, the “activity change, negative = inhibition” value is 9.66%.

`O=C(NCC(O)CO)c1c(I)c(C(=O)NCC(O)CO)c(I)c(N(CCO)C(=O)CO)c1I` (stereo not given): the “activity change, negative = inhibition” value is 31.4% [at 20.6 µM].

With `COc1cc(C(=O)NCCCCCC(=O)O)cc(OC)c1OC`, the “activity change, negative = inhibition” value is 10.6%.

With `C[n+]1ccccc1/C=N/O`, the “activity change, negative = inhibition” value is 9.74% [at 20.6 µM].

For the compound `NCc1ccc(S(N)(=O)=O)cc1`, the “activity change, negative = inhibition” value is -0.111% [at 20.6 µM].

For the compound `Cc1cc(C)nc(NS(=O)(=O)c2ccc(N)cc2)n1`, the Potency entry was “inactive”.

Turning to `O=C(O)/C=C/c1ccc(Cn2ccnc2)cc1`, the “activity change, negative = inhibition” value is 7.74% [at 20.6 µM].

For the compound `Cn1c([N+](=O)[O-])cnc1COC(N)=O`, the “activity change, negative = inhibition” value is -1.21%.

As for `CC(N)CCCC(C)(C)O` (stereo not given), the “activity change, negative = inhibition” value is 17.4%.

Regarding `Cc1ccccc1N=Nc1ccc(N=Nc2c(O)ccc3ccccc23)c(C)c1`, the “activity change, negative = inhibition” value was 2.88%.

`COc1cc(O)cc(O)c1`: the “activity change, negative = inhibition” value is 11.3%.

For `Cc1cc(NC(=O)C2=C(O)c3ccccc3S(=O)(=O)N2C)no1`, the “activity change, negative = inhibition” value was 11.6%.

For `O=C(NCN1CCOCC1)c1cnccn1`, the “activity change, negative = inhibition” value is 3.16%.

As for `CC(=O)[C@@]1(O)CC[C@H]2[C@@H]3C[C@H](C)C4=CC(=O)C=C[C@]4(C)[C@@]3(F)[C@@H](O)C[C@@]21C`, the “activity change, negative = inhibition” value is -1.69% [at 20.6 µM].

Regarding `Nc1ccncc1N`, the “activity change, negative = inhibition” value is 3.62%.

As to `O=C1CC[C@@H](C(=O)O)N1`, the “activity change, negative = inhibition” value was 1.87%.

`CC1(C)S[C@@H]2[C@H](NC(=O)C(C(=O)O)c3ccccc3)C(=O)N2[C@H]1C(=O)O` (stereo not given in full): the “activity change, negative = inhibition” value was -1.2%.

For `O=C(O)c1ccccc1C(=O)Nc1ccc(S(=O)(=O)Nc2nccs2)cc1`, the “activity change, negative = inhibition” value is 16.1%.

`CC(=O)Nc1ccc(OCCOCCOc2ccc(NC(C)=O)cc2)cc1`: the “activity change, negative = inhibition” value was 7.74%.

With `CC(CSC(=O)c1ccccc1)C(=O)N1C[C@@H](Sc2ccccc2)C[C@H]1C(=O)O` (stereo not given in full), the “activity change, negative = inhibition” value was -7.36%.

For the origin of these results see PubChem BioAssay (NCATS).
